The results in this text go back to PubChem BioAssay (Tox21).

Results filed as inconclusive are left out. Calls of active or inactive are those of the source. Unless noted, the call rests on the fitted dose curve; in most records, active means well fitted curve in the direction sought with a large enough effect in the repeat runs; inconclusive means weak or mixed curves; inactive means no such curve, though single readings can be large; an effect the other way counts as inactive or inconclusive.

Assay [1] in a line: qHTS assay to identify small molecule agonists of the hypoxia (HIF-1) signaling pathway - cell viability counter screen (AID 1224844; calls by dose curve; further: nearly all actives have a fitted effect of over 50% in size; further: potency means the concentration at half of the fitted maximal effect). In outline:
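Cytotoxicity was measured in parallel with the HRE-driven beta-lactamase readout: after 17 hrs of compound exposure at 37C, HRE-bla ME-180 cells received CellTiter-Glo and luminescence was recorded 30 min later.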

The nature of assay [2]: qHTS assay to identify small molecule agonists of H2AX (AID 1224845; active means well fitted activation curve with a large enough effect in the signal ratio in the repeat runs, not every such curve was filed as active; the % refers to the signal ratio). In outline: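 Phospho-H2AX Ser139 measured by HTRF (ex 320 nm; em 665 and 620 nm) after 24 hr antibody incubation. Compounds, 15 concentrations, 0.76% DMSO, were applied to CHO-K1 cells for 3hr at 37C before lysis.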
A general note: qHTS replaces the single test concentration by a dilution series.

Assay [3] is described as follows: qHTS assay to identify small molecule agonists of H2AX - cell viability counter screen (AID 1224847; calls by dose curve; further: nearly all actives have a fitted effect of over 30% in size; further: potency means the concentration at half of the fitted maximal effect). In outline:
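Quantitative HTS viability measurement: CHO-K1 wild-type cells in serum (10% FBS) medium, short 3 hr drug exposure at 37C with 0.76% DMSO, CellTiter-Glo luminescent detection.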

The nature of assay [4]: qHTS assay to identify small molecule antagonists of the estrogen related receptor (ERR) signaling pathway from Tox21 library (AID 1224848). Further: nearly all actives have a fitted effect of over 50% in size. In outline:
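ERR cell line, 2,000 cells/well. 6 h settle, then compound (DMSO) added; 18 h at 37 C; ONE-Glo luminescence after 30 min RT.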

A short description of assay [5]: qHTS assay to identify small molecule agonists of the estrogen related receptor (ERR) signaling pathway from Tox21 library (AID 1224849; calls by dose curve; further: nearly all actives have a fitted effect of over 15% in size). The conditions noted are these: ERR reporter cell line, ONE-Glo luciferase, 18 h; at 92.4 µM (top of the series) unless noted. In outline:
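Cells carrying the ERR reporter were plated and allowed to settle for 6 h, exposed to library compounds for 18 h at 37 C, then lysed with ONE-Glo and luminescence measured.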

The nature of assay [6]: qHTS RealTime-Glo MT Cell Viability Assay in HepG2 cells - 24 hour (AID 1224867). Further: nearly all actives have a fitted effect of over 50% in size. Further: potency means the concentration at half of the fitted maximal effect. In outline:
(§1)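 Real-time, nonlytic viability: 600 HepG2 cells/well mixed with NanoLuc enzyme plus prosubstrate; 5 h settle, compound (DMSO) added by pintool; luminescence monitored over 40 h at 37 C.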

Assay [7] is described as follows: qHTS RealTime-Glo MT Cell Viability Assay in HEK293 cells - 32 hour (AID 1224868). Further: nearly all actives have a fitted effect of over 50% in size. Further: potency means the concentration at half of the fitted maximal effect. In outline: (§2)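 Cells + reagent dispensed (600 cells/well, HEK293) → 5 h at 37 C/5% CO2 → 23 nL compound in DMSO pinned → 40 h at 37 C → luminescence read at 0, 8, 16, 24, 32, 40 h.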
A short description of assay [8]: A CellTox Green Cytotoxicity Assay to monitor cytotoxicity in HEK293 cells - 0 hour (AID 1224869). Further: nearly all actives have a fitted effect of over 50% in size. In outline: (§3)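 Cells (HEK293, 600/well) and dye reagent are dispensed together. After 5 h at 37 C, 23 nL compound is pinned in. Plates stay at 37 C for 40 h with fluorescence read at 0h, 8h, 16h, 24h, 32h and 40h.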
Assay [9] is described as follows: qHTS RealTime-Glo MT Cell Viability Assay in HepG2 cells - 40 hour (AID 1224870). Further: nearly all actives have a fitted effect of over 50% in size. Further: potency means the concentration at half of the fitted maximal effect. In outline: (§4)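 Real-time viability: cells seeded at 600 per well together with NanoLuc and cell-permeant prosubstrate, compounds added after 5 h incubation. Luminescence tracked at 0, 8, 16, 24, 32 and 40 h of exposure.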
The nature of assay [10]: A CellTox Green Cytotoxicity Assay to monitor cytotoxicity in HEK293 cells - 40 hour (AID 1224871). Further: nearly all actives have a fitted effect of over 45% in size. Further: potency means the concentration at half of the fitted maximal effect. In outline: as §3
Assay [11] is described as follows: qHTS RealTime-Glo MT Cell Viability Assay in HepG2 cells - 8 hour (AID 1224873). Further: nearly all actives have a fitted effect of over 55% in size. Further: potency means the concentration at half of the fitted maximal effect. In outline:
as §4

Assay [12] is described as follows: qHTS RealTime-Glo MT Cell Viability Assay in HEK293 cells - 40 hour (AID 1224874). Further: nearly all actives have a fitted effect of over 50% in size. Further: potency means the concentration at half of the fitted maximal effect. As to conditions: RealTime-Glo luminescence; max response: active compounds read low. In outline: (§5)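 Real-time viability in HEK293: signal arises when living cells convert a prosubstrate for NanoLuc in the medium, so luminescence tracks viable cell number. Compound (23 nL, DMSO) added 5 h post-seeding; kinetic reads at 0–40 h, 37 C.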

Assay [13] can be described thus: A CellTox Green Cytotoxicity Assay to monitor cytotoxicity in HEK293 cells - 24 hour (AID 1224875). Further: nearly all actives have a fitted effect of over 45% in size. Further: potency means the concentration at half of the fitted maximal effect. In outline: as §3
A short description of assay [14]: A CellTox Green Cytotoxicity Assay to monitor cytotoxicity in HepG2 cells - 16 hour (AID 1224876). Further: nearly all actives have a fitted effect of over 45% in size. Further: potency means the concentration at half of the fitted maximal effect. In outline: (§6)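 Cells and non-lytic dye reagent are dispensed together (600 HepG2 cells/well) and incubated 5 h before DMSO compound transfer. Kinetic fluorescence is then recorded in the same wells during 40 h at 37 C.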
Assay [15] can be described thus: qHTS RealTime-Glo MT Cell Viability Assay in HepG2 cells - 32 hour (AID 1224877). Further: nearly all actives have a fitted effect of over 55% in size. Further: potency means the concentration at half of the fitted maximal effect. In outline:
as §1

Assay [16] can be described thus: A CellTox Green Cytotoxicity Assay to monitor cytotoxicity in HepG2 cells - 24 hour (AID 1224878). Further: nearly all actives have a fitted effect of over 45% in size. Further: potency means the concentration at half of the fitted maximal effect. In outline:
as §6

The nature of assay [17]: A CellTox Green Cytotoxicity Assay to monitor cytotoxicity in HepG2 cells - 40 hour (AID 1224879). Further: nearly all actives have a fitted effect of over 40% in size. Further: potency means the concentration at half of the fitted maximal effect. In outline: as §6
Assay [18] is described as follows: qHTS RealTime-Glo MT Cell Viability Assay in HEK293 cells - 0 hour (AID 1224880). Further: nearly all actives have a fitted effect of over 45% in size. Further: potency means the concentration at half of the fitted maximal effect. In outline:
as §5

The nature of assay [19]: qHTS RealTime-Glo MT Cell Viability Assay in HEK293 cells - 16 hour (AID 1224872). Further: nearly all actives have a fitted effect of over 50% in size. Further: potency means the concentration at half of the fitted maximal effect. In outline: as §2
The nature of assay [20]: qHTS assay to identify small molecule agonists of the hypoxia (HIF-1) signaling pathway (AID 1224846; active means well fitted activation curve with a large enough effect in the signal ratio in the repeat runs, not every such curve was filed as active; the % refers to the signal ratio). In outline: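 Compounds from the Tox21 10K library, dissolved in DMSO, are tested for induction of a hypoxia response element–controlled beta-lactamase reporter in ME-180 cells. Exposure lasts 17 hrs at 37C after a 5 hr settling period, followed by CCF4-AM FRET substrate.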
On the % scale 0 is the no-effect control and ±100 the full control effect.

Turning to `CCCCN(CCCC)C(=S)[S-].CCCCN(CCCC)C(=S)[S-].[Ni+2]`, the Potency result in [1], in assay [2], in assay [3], in assay [4], in [6] and in [7] was “inactive” each time. Further, the Potency entry in assay [8], in [9], in [10], in assay [11], in assay [13] and in [14] was “inactive” in each case. Also, the Potency entry in assay [15], in assay [16], in assay [17] and in assay [18] was “inactive” each time. Further, the activity change, positive = activation in assay [5] is -0.422% [at 42.5 µM] (inactive). In assay [12], the max response is -23% (inactive).
In the case of `CC(Cc1ccc(O)cc1)NCC(O)c1cc(O)cc(O)c1` (centres undefined), the Potency entry in [1], in assay [2], in assay [3], in assay [6], in assay [7] and in assay [8] was “inactive” throughout. Moreover, the Potency result in [10], in [19], in assay [11], in assay [13], in [14] and in assay [15] was “inactive” in each case. In addition, the Potency entry in assay [17] and in [18] was “inactive” in each case. Also, the max response in assay [12] is 1.61% (inactive).
Consider `CCN1CCC2(CC1)COc1cc3c(cc12)N(C(=O)c1ccc(-c2ccc(-c4nnc(C)o4)cc2C)cc1)CC3`, for which the Potency in assay [1] is 20.2 µM (active); in assay [3], 104 µM (active); in assay [7] it was 11.3 µM (active); in assay [9] it was 45.2 µM (active); in assay [10] it was 40.3 µM (active); in [19], 18 µM (active). In addition, the Potency in [13] was 50.7 µM (active); in assay [14] it was 50.7 µM (active); in [15], 45.2 µM (active); in [17], 45.2 µM (active); in assay [18] it was 25.4 µM (active). Moreover, the Potency result in assay [2] and in assay [8] was “inactive” each time. Further, the activity change, positive = activation in assay [5] was -74.2% (inactive).
As to `[Cl][Hg][c]1ccccc1`, the Potency was 1.38 µM (active) in assay [1]; 7.13 µM (active) in assay [3]; 2.75 µM (active) in [6]; 1.1 µM (active) in assay [7]; 3.09 µM (active) in assay [9]; 1.23 µM (active) in [10]. For the same compound, the Potency is 2.75 µM (active) in assay [11]; 1.1 µM (active) in assay [12]; 2.19 µM (active) in [13]; 2.75 µM (active) in assay [14]; 2.75 µM (active) in assay [15]; 3.47 µM (active) in assay [16]. For the same compound, the Potency in [17] is 2.19 µM (active). Also, the Potency result in assay [2], in [8] and in assay [18] was “inactive” in each case.
For `CCCCc1ccccc1`, the Potency result in [1], in [2], in [3], in assay [6], in [7] and in assay [8] was “inactive” each time. Moreover, the Potency result in [9], in [10], in assay [19], in assay [11], in assay [13] and in [14] was “inactive” throughout. Besides, the Potency entry in assay [15], in assay [16], in assay [17] and in assay [18] was “inactive” in each case. Moreover, the max response in assay [12] was -16% (inactive).
As to `N#CCCl`, the Potency result in assay [1], in [2], in assay [20], in assay [6], in assay [8] and in assay [9] was “inactive” throughout. Further, the Potency entry in assay [10], in assay [19], in [11], in assay [13], in assay [14] and in [15] was “inactive” throughout. For the same compound, the Potency entry in assay [16], in assay [17] and in assay [18] was “inactive” each time.
`Cc1ccc2cc3c(ccc4ccccc43)c3c2c1CC3`: the Potency result in assay [1], in assay [2], in [3], in [6], in assay [7] and in [8] was “inactive” throughout. Moreover, the Potency entry in assay [9], in assay [19], in [11], in assay [14], in [15] and in assay [18] was “inactive” each time. Moreover, in assay [12], the max response is 6.91% (inactive). Further, in [17], the Potency is 6.93 µM (active).
